Experimental findings from PubChem BioAssay (NCI) are described below.

What all share (experiment): NCI-60 one-dose screen, 48 h (100 = growth as untreated, 0 = no growth, -100 = all killed)
Details in all cases: 10 µM unless noted

The test system of experiment [1] is NCI-H23 lung.
Experiment [2] concerns NCI-H226 lung.
For experiment [3], the system named is NCI-H322M lung.
Experiment [4] concerns HOP-62 NSCLC.
For experiment [5], the system named is NCI-H460 lung.
Experiment [6] relates to HOP-92 NSCLC.
Experiment [7] has as its system NCI-H522 lung.
Experiment [8] deals with A549/ATCC NSCLC.
Experiment [9] has as its system 786-0 renal.
Experiment [10] deals with COLO 205 colon.
The subject of experiment [11] is DU-145 prostate.
Experiment [12] has as its system K-562 leukemia.
Experiment [13] concerns MALME-3M melanoma.
Experiment [14] deals with MDA-MB-231 breast.
Experiment [15] concerns RXF 393 renal.
Experiment [16] has as its system SF-268 CNS.
The test system of experiment [17] is SF-295 CNS.
Experiment [18] has as its system UACC-257 melanoma.
The subject of experiment [19] is M14 melanoma.
Experiment [20] relates to SF-539 CNS.

Structures are written as SMILES. The panel holds about 83,000 compounds, 20% with a hit somewhere; the sample as a whole holds those more often.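 Treatment: one concentration, 48 hours, 96-well format. Scoring: percent growth, with anything below 10 considered active.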 Values without a mark were called inactive. Activity calls are given as the source filed them.

On to `CC1=CC(=Nc2ccc(N(C)C)cc2)C=C(C)C1=O`, for which the growth is 66.2% in experiment [1]; 83.5% in [2]; 95.8% in [3]; 86% in experiment [4]; 102% in experiment [5]; 48.6% in experiment [6]. The growth in [7] was 94.4%; in [8], 77.9%; in experiment [9], 95%; in experiment [10], -14.5% (active); in [11] it was 101%; in experiment [12] it was 75.1%. In addition, the growth was 92.6% in experiment [13]; 64% in experiment [14]; 65.1% in experiment [15]; 88.6% in experiment [16]; 97.3% in [17]; 77.5% in experiment [18]. Moreover, the growth in [19] was 91.9%.
As for `NC(=S)N/N=C/c1ccc(OC(=O)COc2ccc(Cl)cc2)cn1`, the growth was 33.5% in experiment [1]; 93.5% in experiment [2]; 42.5% in experiment [3]; 53% in experiment [4]; 69.7% in experiment [5]; 66.9% in experiment [6]. Moreover, the growth was 43.3% in [7]; 107% in experiment [8]; 32.5% in experiment [9]; 84.7% in experiment [10]; 29.3% in experiment [11]; 44.1% in [12]. In addition, the growth was 45.5% in experiment [13]; 66.6% in [14]; 67% in experiment [15]; 27.8% in [16]; 99.2% in experiment [17]; 78.1% in experiment [18].
As for `CC1CC(C)S(=O)(=O)C1` (centres undefined), the growth in experiment [1] was 106%; in experiment [2] it was 105%; in [3], 113%; in experiment [4] it was 115%; in experiment [5], 116%; in experiment [6], 120%. In addition, the growth was 97.8% in [7]; 92.6% in experiment [8]; 107% in experiment [9]; 108% in experiment [10]; 104% in [11]; 92.4% in experiment [12]. Besides, the growth was 110% in experiment [13]; 115% in experiment [14]; 115% in experiment [15]; 111% in experiment [16]; 105% in experiment [17]; 104% in experiment [20]. The growth in experiment [18] was 95.7%; in [19], 111%.
Take `O=C(NC(=S)N1CC=CCC1)c1ccccc1`: the growth in experiment [1] was 107%; in experiment [2], 104%; in experiment [3] it was 116%; in experiment [4], 109%; in [5] it was 113%; in [6], 104%. Besides, the growth in experiment [7] was 77.3%; in experiment [8], 103%; in [9], 111%; in experiment [10], 118%; in experiment [11], 129%; in experiment [12], 111%. For the same compound, the growth in experiment [13] is 100%; in experiment [14] it was 104%; in experiment [15] it was 128%; in experiment [16], 108%; in experiment [17], 111%; in experiment [18] it was 105%. Also, in experiment [19], the growth was 95.8%.
For the compound `Nc1c(Br)cc(O)c2c1C(=O)c1ccccc1C2=O`, the growth was 32.8% in experiment [1]; 108% in experiment [2]; 98.7% in experiment [3]; 117% in experiment [4]; 102% in experiment [5]; 70.9% in experiment [6]. Further, the growth in experiment [7] is 54%; in experiment [8], 96.1%; in experiment [9], 106%; in experiment [10], 135%; in experiment [11], 91.6%; in experiment [12], 66.3%. The growth in experiment [13] was 89.5%; in experiment [14], 77.5%; in experiment [15], 80.5%; in experiment [16], 60.3%; in experiment [17], 114%; in experiment [18], 89.1%. In addition, the growth in experiment [19] was 100%.
Consider `COc1c(CNC(=O)CCl)cc2[nH]c(C)cc2c1CNC(=O)CCl`, for which the growth in experiment [1] is 57.2%; in experiment [2] it was 69.4%; in experiment [3], 67.4%; in experiment [4], 70.4%; in experiment [5], 31.5%; in experiment [6], 107%. For the same compound, the growth in experiment [7] was -2.03% (active); in [8], 56.4%; in experiment [9], 68%; in experiment [10] it was 54.8%; in experiment [11], 65.8%; in experiment [12], 63.5%. In addition, the growth in experiment [13] is 82%; in experiment [14], 87.7%; in [15] it was 60.8%; in [16] it was 59.4%; in experiment [17], 64.7%; in experiment [20] it was 72.3%. Moreover, the figures for the growth in [18] and in [19] were 51.9% and 47.3%, respectively.
For the compound `O=C(c1ccccc1O)N1CCCC1`, the growth was 99.3% in experiment [1]; 94.5% in [2]; 101% in [3]; 89.7% in [4]; 105% in experiment [5]; 94.5% in experiment [6]. For the same compound, the growth in experiment [7] was 76.1%; in [8] it was 74.9%; in experiment [9], 95.9%; in experiment [10], 103%; in [11] it was 115%; in [12] it was 89.1%. Also, the growth in experiment [13] is 104%; in experiment [14], 105%; in [15] it was 106%; in [16], 106%; in experiment [17] it was 96.6%; in [18], 80.2%. In addition, in [19], the growth is 96.4%.
`Cc1ccc([N+](=O)[O-])c(C)n1`: the growth was 108% in experiment [1]; 106% in experiment [2]; 101% in [3]; 106% in [4]; 112% in experiment [5]; 84.2% in experiment [6]. The growth in [7] was 98.9%; in experiment [8], 105%; in [9], 114%; in experiment [10], 111%; in [11], 114%; in experiment [12], 114%. In addition, the growth was 100% in [13]; 117% in experiment [14]; 128% in experiment [15]; 98.6% in experiment [16]; 97.7% in experiment [17]; 89.5% in experiment [20]. For the same compound, the values for the growth in experiment [18] and in experiment [19] were 98.1% and 110%, respectively.
